Source: PubChem BioAssay
T cruzi growth-1: inhibitors of T. cruzi proliferation. AID 624255. actives 5.9% (n = 77,000). inhibition, % at 8.34 µM. T. cruzi beta-gal in NIH3T3, GalScreen luminescence, 90 h;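 active = mean inhibition above about 93%, with at least 55% of replicates each passing it, limit read from the data, passing the limit was not always enough; inconclusive = only one of those two conditions holds; inactive = neither condition holds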
Pf Dd2 growth: inhibitors of Plasmodium falciparum Dd2 growth. actives 2.3% (n = 94,000). activity change, % at 10 µM. P. falciparum Dd2 growth, SYBR Green, 72 h; stronger effect = lower value; in the data active = activity change below about -80%; inconclusive = no clear call, values can overlap the other calls
C diff growth: C. difficile growth inhibition | AID 1259249 | Clostridium difficile clinical isolate growth, OD600, 24 h; stronger effect = lower value | growth activity, negative = inhibition, % at 16 µg/mL (by protocol) | actives 0.25% (n = 86,000);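 active = mean growth activity at or below -80% and every replicate also at or below -80%; inconclusive = mean at or below -80% but some replicate above -80%; inactive = mean growth activity above -80%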
T cruzi growth-2: inhibitors of T. cruzi proliferation; shares compounds with T cruzi growth-1; T. cruzi beta-gal in NIH3T3, GalScreen luminescence, 90 h; inhibition, % at 8.35 µM; actives 72% (n = 5,600); AID 651739;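 active = mean replicate inhibition above about 95% and at least 55% of replicates individually reaching it, limit read from the data; inconclusive = only one of the two criteria is met; inactive = neither criterion is met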
T cruzi growth-3: inhibitors of T. cruzi proliferation; shares compounds with T cruzi growth-1; T. cruzi beta-gal in NIH3T3, GalScreen luminescence, 90 h; inhibition, % at 2.09 µM; actives 21% (n = 5,600);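 active = mean inhibition above about 95%, with at least 55% of replicates also reaching it, limit read from the data; inconclusive = meets just one of the two conditions; inactive = meets neither condition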
3T3 cytotox: cytotoxicity in mouse NIH/3T3 fibroblasts | cytotoxicity (signal decrease), % at 8.35 µM | AID 651742 | shares compounds with T cruzi growth-1 | actives 14% (n = 5,600) | NIH/3T3 viability, CellTiter-Glo ATP luminescence, 90 h;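 active = mean signal decrease across replicates above about 35% based on untreated-well scatter, with enough replicates individually passing, limit read from the data; inconclusive = no rule stated though some were filed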
NIH3T3 tox 2: cytotoxicity in mouse NIH/3T3 fibroblasts; shares compounds with T cruzi growth-1; NIH/3T3 viability, CellTiter-Glo ATP luminescence, 90 h; inhibition, % at 24.9 µM; actives 56% (n = 5,600);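 active = mean loss of cell viability signal at or above a set limit, and enough replicates individually reaching it; inconclusive = meets only the mean limit or only the replicate share; inactive = meets neither condition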
A number is an active result; ! = not active in a repeat. Sampled rows, rich in hits. Any-hit rate of the full collection: about 6.7%.

Results for COc1ccc(NC(=O)N(C)C[C@H]2Oc3c(NS(C)(=O)=O)cccc3C(=O)N([C@@H](C)CO)C[C@@H]2C)cc1 ?
T cruzi growth-1: inactive; Pf Dd2 growth: inactive; C diff growth: inactive

Results for C[C@@H]1CN([C@@H](C)CO)C(=O)Cc2cc(NC(=O)C3CC3)ccc2O[C@H]1CN(C)Cc1ccc(Cl)c(Cl)c1 ?
T cruzi growth-1: 124; Pf Dd2 growth: inactive; C diff growth: inactive; T cruzi growth-2: 98; T cruzi growth-3: inactive; 3T3 cytotox: 40; NIH3T3 tox 2: 106

What do the screens show for `C[C@@H]1CN([C@@H](C)CO)C(=O)c2cc(NS(=O)(=O)c3ccc(F)cc3)ccc2O[C@H]1CN(C)S(=O)(=O)c1cccs1`?
T cruzi growth-1: inactive; Pf Dd2 growth: inactive; C diff growth: inactive

How did O=C(NC1CCCCC1)N[C@H]1CC[C@@H](CCNS(=O)(=O)c2ccc(Cl)cc2)O[C@@H]1CO do in these assays?
T cruzi growth-1: inactive; Pf Dd2 growth: inactive; C diff growth: inactive

What do the screens show for `Cc1ccc(S(=O)(=O)Nc2ccc3c(c2)C(=O)N([C@H](C)CO)C[C@H](C)[C@H](CN(C)S(=O)(=O)c2ccc(F)cc2)OCCCC[C@H](C)O3)cc1`?
T cruzi growth-1: 119.7; Pf Dd2 growth: inactive; C diff growth: inactive; T cruzi growth-2: 102.8; T cruzi growth-3: 107.0; 3T3 cytotox: inactive; NIH3T3 tox 2: inactive

Results for Cc1noc(C)c1S(=O)(=O)N(C)C[C@H]1OCCCC[C@@H](C)Oc2ccc(NS(C)(=O)=O)cc2C(=O)N([C@@H](C)CO)C[C@@H]1C ?
T cruzi growth-1: inactive; Pf Dd2 growth: inactive; C diff growth: inactive

How did O=C(Nc1ccc2c(c1)[C@H]1C[C@@H](CC(=O)N3CCCCC3)O[C@H](CO)[C@H]1O2)NC1CCCC1 do in these assays?
T cruzi growth-1: inactive; Pf Dd2 growth: inactive; C diff growth: inactive

How did COc1ccc(CN(C)C[C@H]2Oc3ccc(NS(=O)(=O)c4ccc(C)cc4)cc3C(=O)N([C@H](C)CO)C[C@@H]2C)cc1 do in these assays?
T cruzi growth-1: inactive; Pf Dd2 growth: inactive; C diff growth: inactive

How did N#C[C@H]1[C@H](c2ccc(-c3ccccc3)cc2)[C@H](CO)N1C(=O)Cc1ccccc1 do in these assays?
T cruzi growth-1: inactive; Pf Dd2 growth: inactive; C diff growth: inactive

What do the screens show for `COc1ccc(S(=O)(=O)N(C)C[C@@H]2Oc3ccc(NS(=O)(=O)c4c(C)noc4C)cc3CC(=O)N([C@H](C)CO)C[C@H]2C)cc1`?
T cruzi growth-1: inactive; Pf Dd2 growth: inactive; C diff growth: inactive

Results for C[C@H](CO)N1C[C@H](C)[C@@H](CN(C)C(=O)c2ccc3ccn(C)c3c2)OCc2cnnn2CCCC1=O ?
T cruzi growth-1: 117.1!; Pf Dd2 growth: inactive; C diff growth: inactive; T cruzi growth-2: inactive; T cruzi growth-3: inactive; 3T3 cytotox: inactive; NIH3T3 tox 2: inactive

What do the screens show for `Cc1ccc(S(=O)(=O)Nc2ccc3c(c2)C(=O)N([C@H](C)CO)C[C@@H](C)[C@@H](CN(C)S(=O)(=O)c2ccc(Cl)cc2)OCCCC[C@H](C)O3)cc1`?
T cruzi growth-1: 117; Pf Dd2 growth: -86; C diff growth: inactive; T cruzi growth-2: 97; T cruzi growth-3: 107; 3T3 cytotox: inactive; NIH3T3 tox 2: inactive

What do the screens show for `CCS(=O)(=O)N1CCCCN2[C@H](CO)[C@@H](c3ccc(-c4ccc(C#N)cc4)cc3)[C@@H]2C1`?
T cruzi growth-1: inactive; Pf Dd2 growth: inactive; C diff growth: inactive

How did CC(C)NC(=O)N1CC[C@@H]2[C@H]1c1cc(-c3cccc(F)c3)ccc1N(C)[C@H]2CO do in these assays?
T cruzi growth-1: inactive; Pf Dd2 growth: inactive; C diff growth: inactive

Results for Cc1ccc(S(=O)(=O)N(C)C[C@H]2OCCCC[C@@H](C)Oc3ccc(NS(=O)(=O)c4ccccc4)cc3C(=O)N([C@@H](C)CO)C[C@@H]2C)cc1 ?
T cruzi growth-1: inconclusive; Pf Dd2 growth: inactive; C diff growth: inactive; T cruzi growth-2: 105; T cruzi growth-3: inactive; 3T3 cytotox: inactive; NIH3T3 tox 2: 32
